Shiga toxin inh: blocks Shiga toxin action in Vero cells | 9.2% of 290,000 active | AID 2315 | inhibition, % at 38.7 µM | Vero cells, Shiga toxin protein synthesis inhibition reporter; in the data active = inhibition mostly above about 28%, no sharp cut-off; inactive = mostly below about 43%; note: 0% is about no effect
Sm TGR inh: S. mansoni TGR enzyme inhibition; AID 485364; Q962Y6; Potency, µM (highest dose often 114 µM), inactives show top-dose activity change, negative = inhibition, usual class: inhibitors; purified TGR, DTNB reduction, TNB absorbance 405 nm; 3% of 360,000 active; active = well fitted inhibition curve with a large enough effect; inconclusive = small, poorly fitted or top-dose-only effect; inactive = no such curve, though single readings can be large or run the other way; note: potency is the fitted concentration of half-maximal effect; % is set by controls: 0 for no effect and ±100 for the full control effect; nearly all actives have a fitted effect of over 60% in size
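TGR 20 nM + NADPH 100 uM (dispensed conc.), cpd preinc 15 min RT; start with NADPH (500 uM addition) then DTNB (15 mM addition). Kinetic TNB absorbance, 405 nm filter. Four-parameter Hill fit across titration.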
FMDV inh: antivirals against foot and mouth disease virus; FMDV antiviral cell-based qHTS; Potency, µM (series often up to 57.9 µM), for inactives: at the highest dose activity change, negative = inhibition, hits mostly inhibitors; 1.2% of 410,000 active; AID 1159524; calls by dose curve; tested in HEK293T cells; note: read-out not given here; potency is the fitted concentration of half-maximal effect; % is set by controls: 0 for no effect and ±100 for the full control effect; nearly all actives have a fitted effect of over 45% in size
Cycloheximide cs: counter-screen for Shiga toxin inhibitors: cycloheximide protein synthesis inhibition; 12% of 300,000 active; cell reporter, cycloheximide protein synthesis inhibition counterscreen; max response, %; in the data active = max response mostly above about 13%, no sharp cut-off; inactive = mostly below about 14%; note: read at 38.3 µM for the half of the compounds with a filed dose; 0% is about no effect
* hit, by the source's call; ? = inconclusive; . = no result given. In the library only some 12% were active in any assay of this set; here they are far more common.

SMILES | Shiga toxin inh | Sm TGR inh | FMDV inh | Cycloheximide cs
CCN(Cc1ccccc1)c1ccc(/C=C(\C#N)c2ccccn2)cc1 | 98* | 1% | 48% | 56*
Cc1cccc(NC(=O)CN(C)S(=O)(=O)c2ccc3c(c2)c(=O)n(C)c(=O)n3C)c1C | . | ? | -23% | .
CCC(C)NC(=O)CS(=O)Cc1nc(-c2ccccc2C)oc1C (configuration not stated) | -11 | 8.9µM* | -1% | -3
CC(C)CSc1ccccc1NC(=O)c1sc2nc(-c3ccncc3)ccc2c1N | . | 1% | -7% | .
S=C(NCCc1ccccc1)NCc1cccc(Cl)c1 | 23* | ? | 32% | 19
O=C(Nc1ccccc1)Nc1cccc(Cl)c1 | 107* | -11% | 0% | 56*
Cc1ccc(N2C(=O)[C@@H]3[C@H](C2=O)[C@H]2C=C(C(=O)c4ccccc4)C=CN2[C@@H]3C(=O)c2ccc(Cl)cc2)cc1 | 9 | 40µM* | -11% | 0
COc1ccc(NC(=O)CSc2nccn2Cc2ccco2)c(OC)c1 | 44* | -5% | 6% | 25*
CCOC(=O)c1c(C=O)c2sc(C)cc2n1C | 59 | 12% | 12% | 22*
COc1ccc(C2=NCN(c3ccc(C)cc3)C(=S)N2)cc1 | 42 | 13% | 11% | 36*
O=C(NCCN1CCOCC1)c1cc(-c2ccccc2)on1 | 74* | 4% | . | 22*
CN1C(=O)[C@@H]2[C@@H]3C[C@@H]([C@H]4ON=C(c5ccc(Cl)cc5)[C@@H]34)[C@@H]2C1=O | -11 | 5% | ? | -3
O=C(c1cc2ccccc2oc1=O)N(Cc1ccco1)C1CCS(=O)(=O)C1 (configuration not stated) | 35 | 16µM* | 59% | 29*
COc1cc(NC(=O)c2ccccc2)c(OC)cc1NC(=O)CN1CCOCC1 | 28 | -4% | -18% | 2
O=C1Nc2ccccc2N=C(c2ccccc2)c2ccccc21 | 17 | 0% | 21% | 20*
Cn1ccsc1=NC(=O)c1ccccc1F | 41 | 11% | 44% | 16
C/C(Cl)=C\Cn1c(NCCc2ccccc2)nc2c1c(=O)n(C)c(=O)n2C | -5 | -7% | . | -6
Cc1cc(F)ccc1NC(=O)C1CCCN(S(=O)(=O)c2ccc3c(c2)CCCC(=O)N3)C1 (configuration not stated) | . | -1% | -30% | .
COc1cccc2cc(-c3csc(NC(=O)CCC(=O)NCCCN4CCC(C)CC4)n3)c(=O)oc12 | 73* | -15% | 2% | 28*
COc1ccc(-c2ccc(/C=N/NC(=O)Cc3nnc(N)s3)o2)cc1Cl | -1 | 56µM* | -5% | 2
COc1ccc(C2=Nn3c(nnc3-c3cccc(OC)c3OC)SC2)cc1 | -8 | . | . | -3
CN(c1ccccc1C(=O)Nc1ccc2c(c1)OCCO2)S(C)(=O)=O | -4 | 1% | 15% | 1
CSc1ccc(NC(=O)Nc2ccccc2C(N)=O)cc1 | 74* | 4% | 8% | 67*
COc1ccc(Nc2nc(-c3cccs3)cs2)c(OC)c1 | 106* | 3% | 49% | 46*
CCOC(=O)c1c(NC(=O)Cc2cccs2)sc2c1CCCC2 | -22 | 0% | -4% | 1
SMILES | Shiga toxin inh | Sm TGR inh | FMDV inh | Cycloheximide cs
COc1cc2c(cc1OC)CN(C(=O)COc1ccccc1C#N)CC2 | 19 | -3% | 17% | 22*
COC(=O)/C(=C1\OC(=O)C(c2ccccc2)C1=O)c1ccccc1 (configuration not stated) | . | . | 45% | .
O=C1OC(c2ccccc2)=NC12CC2c1ccc(Cl)cc1 (configuration not stated) | 8 | 14µM* | 28µM* | 0
Cc1ccc(-c2cc(C(=O)NC3=NCCS3)c3ccccc3n2)cc1C | 44 | -7% | 15% | 18*
O=C(NC1CCCCC1)c1ccc([N+](=O)[O-])o1 | 72* | -32% | -14% | 43*
CCCCNC(=O)c1cnc2sc(N3CCCCCC3)nn2c1=O | . | 5% | -12% | .
Cc1ccc(C(=O)Nc2cnc3sc(C)nn3c2=O)cc1 | 58* | 1% | 39% | 37*
CC(C)(CC(=O)NCc1ccc(Cl)cc1Cl)CC1=NS(=O)(=O)c2ccccc2N1 | . | 2% | ? | .
CCOC(=O)COc1ccc(CC)cc1C(=O)c1ccn2nc(-c3ccc(Cl)cc3)cc2n1 | . | 2% | -5% | .
O=C(CSc1nc2ccccc2n1Cc1cccc(F)c1)NCc1ccccc1 | . | 4% | -17% | .
Oc1ccc(/C=N/Nc2cc(N3CCCC3)nc(N3CCCC3)n2)cc1 | 12 | 5% | . | 3
CCc1nc(SCc2cc(=O)c3cc(F)ccc3[nH]2)n[nH]1 | . | 4% | -7% | .
COc1ccc(N2CCN(c3ncnc4c3cnn4-c3ccc(C)cc3C)CC2)cc1 | -4 | -2% | ? | -1
COc1ccc2cc3cc(C(=O)NCCN4CCN(c5ccccc5F)CC4)oc3nc2c1 | -3 | 2% | 18µM* | -2
COc1ccc(NC(=O)c2cc3c(=O)n(Cc4cccnc4)ccc3nc2C)c(OC)c1 | . | -4% | -18% | .
